Bioassay records as filed in PubChem BioAssay.
Myeloid diff 2 = promotes myeloid progenitor differentiation; ER-HoxA9 myeloid progenitors, lysozyme-GFP differentiation, flow cytometry; calls only at 10 µM; 1% of 360,000 active;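 active = normalized GFP-positive differentiation at or above the plate's own cutoff, the solvent-only control mean plus 3 SD; inconclusive = no clear call, values can overlap the other calls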;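 also: cells exposed to compound for four days before flow analysis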
Rtt109 Vps75 = inhibitors of Candida albicans Rtt109/Vps75 histone acetyltransferase. purified Rtt109/Vps75, ThioGlo CoA-SH fluorescence, 4 h. inhibition, % at 34.9 µM. 0.16% of 330,000 active. AID 540336. Q5AAJ8;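 active = inhibition of at least 50% in every replicate; inconclusive = best replicate reaches 50% inhibition but some replicates fall short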
ABHD5-PLIN5 inh = ABHD5-PLIN5 protein interaction inhibition | 0.78% of 360,000 active | AID 602281 | inhibition, % at 4 µM | Q00G26+Q8WTS1 | Split G. princeps luciferase complementation, luminescence, 4 h;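 active = inhibition above the mean inhibition across every tested compound plus 3 SD, cut at about 22% in these data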;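 also: 0% = DMSO only wells and the 100% control is not disclosed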
HGIII-sPLA2 inh = Blocks human group III sPLA2 activity. inhibition, % at 12.2 µM. QFRET BODIPY PC-A2 liposome hydrolysis, fluorescence. 0.56% of 370,000 active;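 active = inhibition above mean plus 3 SD of compounds lying within the high and low control bounds, cut at about 19% in these data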;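 also: 0% = median of test compound wells and 100% = no enzyme DMSO wells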
DAGLB inh = diacylglycerol lipase beta (human) inhibition; Q8NCG7; AID 504411; HEK293T DAGLB membrane lysate, EnzChek fluorogenic substrate; inhibition, % at 5.17 µM; 0.059% of 340,000 active; in the data active = inhibition above about 34%;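 also: 0% = enzyme with vehicle and 100% = wells lacking enzyme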
Target sequence (Q8NCG7 whole entry, looked up): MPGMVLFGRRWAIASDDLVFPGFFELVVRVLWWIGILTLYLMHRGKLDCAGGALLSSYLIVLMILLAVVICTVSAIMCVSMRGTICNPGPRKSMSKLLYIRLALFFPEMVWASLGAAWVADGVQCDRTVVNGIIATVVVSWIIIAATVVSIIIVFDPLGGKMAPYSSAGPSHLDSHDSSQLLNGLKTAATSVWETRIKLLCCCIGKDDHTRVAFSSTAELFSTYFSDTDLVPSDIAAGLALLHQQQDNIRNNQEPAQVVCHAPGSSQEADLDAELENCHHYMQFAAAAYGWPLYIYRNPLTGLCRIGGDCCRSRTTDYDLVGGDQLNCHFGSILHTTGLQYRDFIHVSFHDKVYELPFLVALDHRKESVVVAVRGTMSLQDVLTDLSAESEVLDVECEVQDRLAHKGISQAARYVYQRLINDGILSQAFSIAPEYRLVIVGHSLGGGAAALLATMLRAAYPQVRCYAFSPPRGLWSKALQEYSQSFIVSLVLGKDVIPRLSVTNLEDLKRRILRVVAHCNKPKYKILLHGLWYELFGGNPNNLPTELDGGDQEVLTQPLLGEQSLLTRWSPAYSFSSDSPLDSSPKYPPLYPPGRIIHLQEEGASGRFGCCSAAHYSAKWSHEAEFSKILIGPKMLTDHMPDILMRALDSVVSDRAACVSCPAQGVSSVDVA
Cardio protect = myocardial damage modulation in H9c2 cells; H9c2 cardiomyocytes, H2O2 injury protection, ATPLite, 2 h; protection from H2O2 cell death, % at 20 µM; 0.63% of 360,000 active;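 active = compounds giving at least 50% protection of heart cells from peroxide-induced death in the single-dose screen, raw or plate-pattern-corrected value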;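 also: 0% = DMSO wells with peroxide and 100% = DMSO wells without peroxide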
* = called active by the depositor; i = inactive; ? = inconclusive; · = no result shown; + = active, no number. Compounds with a hit are over-represented: about 2.9% of the library has one in this group of screens.

SMILES | Myeloid diff 2 | Rtt109 Vps75 | ABHD5-PLIN5 inh | HGIII-sPLA2 inh | DAGLB inh | Cardio protect
Fc1ccc(CSc2ccc3nnc(-c4cccnc4)n3n2)cc1 | i | -4.2 | 2.8 | -0.3 | -0.8 | 79.8*
CC(Oc1ccc(F)cc1)C(=O)Nc1nc(-c2ccccn2)cs1 (centres undefined) | ? | -3.3 | -7.2 | -1.5 | -0.5 | 66.8*
Cc1ccc2[nH]cc(/C=C/c3cc[n+](C)cc3)c2c1 | ? | -4.0 | 4.0 | -53.8 | -75.6 | -7.0
CCOc1cc(NS(=O)(=O)c2ccc(OC)cc2)c(OCC)cc1NC(=O)c1ccco1 | + | -14.3 | 7.8 | -0.8 | 1.5 | 6.3
CCN(CC(=O)Nc1cc(Cl)ccc1C)C(=O)C1CCN(c2ncnc3sc(C)c(C)c23)CC1 | i | · | 9.8 | -37.2 | -3.0 | 76.9*
Cc1ccc2nc(SCC(=O)c3c[nH]c4ccccc34)[nH]c2c1 | + | -1.4 | -0.2 | -35.8 | -0.8 | 5.8
COc1ccc(/C=C/c2cc(C(F)(F)F)[nH]c(=O)n2)cc1OC | i | -12.5 | 22.3* | -4.7 | · | -2.4
CCOc1ccc(NC(=O)CN(C)C(=O)Cc2n[nH]c(=O)c3ccccc23)cc1OCC | i | -0.6 | 0.3 | -6.2 | -0.1 | 59.2*
COc1cccc(/C=N/NC(=O)c2oc3nc(-c4ccccc4)cc(-c4ccco4)c3c2N)c1 | i | 2.2 | -0.1 | 6.0 | -2.9 | 56.3*
COc1ccc(OC)c(CNC(=O)Cc2c(C(=O)O)[nH]c3ccc(Cl)cc23)c1 | i | -3.9 | 0.8 | -13.8 | 0.7 | -1.3
S=C(Nc1ccccc1)N1CCN(C2CCCCC2)CC1 | + | 7.9 | -3.4 | 5.3 | 0.3 | -11.2
Cc1sc2ncnc(N3CCC(C(=O)N(C)CC(=O)Nc4ccccc4Cl)CC3)c2c1C | i | 16.3 | 8.4 | -2.4 | -0.7 | 46.5
COc1ccc(Cl)cc1NC(=O)CN(C)C(=O)Cn1c(=O)oc2ccccc21 | i | 2.0 | 6.3 | -8.2 | -2.7 | 0.5
CC1CC2(CCCCC2)Nc2ccc3ccccc3c21 (centres undefined) | + | -6.7 | -6.8 | 4.0 | -0.1 | -7.2
CC(NO)/C(=N\O)c1cccs1 (centres undefined) | i | -4.6 | -6.0 | 23.6* | -2.3 | 3.8
O=C(CCS(=O)(=O)c1ccccc1)Nc1nc(-c2ccccn2)cs1 | i | 3.7 | 7.0 | -4.5 | 0.4 | 51.4*
CCC(/C=N/NC(=O)C1COc2ccccc2O1)CC (centres undefined) | i | 8.7 | 5.5 | -0.1 | -1.0 | 4.6
Cc1ccc(N(C(=O)Cn2nnc(-c3ccccc3F)n2)C(C(=O)NC2CCCC2)c2ccncc2)cc1 (centres undefined) | i | 4.6 | 8.1 | 0.6 | -4.0 | 1.2
COc1ccccc1-c1cc(NC(C)=O)c2ncc(-c3cccc(C(C)=O)c3)n2c1 | i | · | 5.6 | -3.5 | · | 52.3*
O=C(Nc1ccccc1Oc1ccccc1)[C@@H]1O[C@H](CO)[C@H](O)[C@H](O)[C@H]1O | i | · | 1.0 | -3.0 | · | -1.7
Cc1cc(C)cc(OC(=O)CCN2C(=O)C3C4C=CC(C5CC45)C3C2=O)c1 (centres undefined) | i | · | -4.5 | 3.0 | -3.0 | 4.1
Cc1cc(C)n(-c2ccn(Cc3ccc(Cl)cc3Cl)c(=O)n2)n1 | + | -3.3 | 13.1 | -5.7 | -5.4 | 2.7
Cc1cc(C)c(S(=O)(=O)N2CCN(C(=O)c3cc(=O)[nH]c4ccccc34)CC2)c(C)c1 | i | 11.4 | -0.6 | -1.9 | 0.9 | 62.7*
CCN(CC)S(=O)(=O)c1ccc(NS(=O)(=O)CC23CCC(CC2=O)C3(C)C)cc1 (centres undefined) | i | -3.0 | 0.5 | -7.9 | -2.5 | -0.2
CN(C)c1ccc(C=NC(CO)C(O)c2ccc([N+](=O)[O-])cc2)cc1 (centres undefined) | i | -17.2 | 0.5 | 1.6 | 3.5 | 0.4
SMILES | Myeloid diff 2 | Rtt109 Vps75 | ABHD5-PLIN5 inh | HGIII-sPLA2 inh | DAGLB inh | Cardio protect
CCn1c(COc2ccc(C)cc2)nnc1SCC(=O)C(C)(C)C | i | 0.5 | 12.3 | -7.6 | -2.9 | -6.1
NC(N)=O | i | · | 4.9 | · | · | 5.3
COc1ccc(CC(N)c2csc(NC(=O)Nc3ccccc3Oc3ccccc3)n2)cc1 (centres undefined) | i | · | 2.7 | 4.5 | · | -27.9
O=C(CCS(=O)(=O)c1ccccc1)OCC(=O)N1CCN(S(=O)(=O)c2ccc(Cl)cc2)CC1 | i | 2.6 | 1.4 | 1.6 | 1.9 | -2.7
COC(=O)Cn1c(C)c(/C=C/c2cc[n+](C)cc2)c2ccccc21 | + | -4.0 | 5.5 | -7.1 | -12.6 | -1.0
Cc1cc(Br)cc(Br)c1OCC(=O)NNC(=O)CCC(=O)NCc1ccccc1 | i | -8.2 | 1.9 | 1.2 | -0.2 | -3.8
CC(=O)c1c(C)[nH]c(C(=O)OCC(=O)Nc2cc(C(F)(F)F)ccc2N2CCOCC2)c1C | + | 23.7 | 7.5 | -15.4 | 0.6 | 3.5
COc1ccccc1OCC(=O)Nc1sc2c(c1C(=O)NCC1CCCO1)CCC2 (centres undefined) | + | 10.6 | 7.1 | -2.2 | -8.0 | 64.3*
N#Cc1ccsc1NC(=O)CSc1ncnc2ccccc12 | + | 29.7 | 4.7 | -4.6 | -5.3 | 5.7
CCOC(=O)CSc1nnc(CSc2nc3sc4c(c3c(=O)[nH]2)CCC4)n1C | i | · | 2.6 | 1.1 | 2.0 | 66.3*
CCOC(=O)c1cnc2ccc(C(=O)OC)cc2c1NCCc1ccc(OC)c(OC)c1 | i | 1.4 | -1.0 | -6.3 | -13.0 | 53.1*
CN(C)Cc1c(C(=O)N/N=C/C2CC=CCC2)nnn1-c1nonc1N (centres undefined) | i | 11.1 | -1.5 | 1.9 | -1.6 | -0.7
CCCCOC(=O)/C=C\C(=O)OCCCC | i | -7.2 | 6.7 | 12.1 | -2.0 | -1.4
COCCN1Cc2cccc(C(=O)Nc3ccc(S(=O)(=O)N4CCCCC4)cc3)c2C1=O | + | -2.8 | 6.9 | 2.5 | 4.2 | -5.1
c1coc(-c2cnc3ccccc3n2)c1 | i | · | -0.7 | -1.1 | -1.0 | -1.9
COc1ccc(N2CCN(C(=O)c3cc(=O)[nH]c4ccccc34)CC2)cc1 | i | 9.0 | -0.5 | 0.5 | -1.3 | -4.0
Brc1ccc(C2Nc3cccc4cccc(c34)N2)cc1 | + | 2.6 | -3.9 | 2.1 | 0.1 | -0.3
COc1ccc(-c2csc3ncn(-c4ccccc4)c(=O)c23)cc1OC | i | 5.0 | -0.4 | 4.0 | -0.2 | 4.9
COc1ccccc1N1CCN(C(=O)c2ccc3nc[nH]c3c2)CC1 | i | 4.3 | -1.4 | 2.2 | -1.9 | 3.5
COc1nc(OC)nc(Oc2ccc(Cl)cc2[N+](=O)[O-])n1 | i | -2.0 | -5.1 | 0.9 | -0.1 | 9.6
